The source made the active and inactive calls.

The text below walks through data of PubChem BioAssay.

The nature of assay [1]: E. coli DRC41 culture turbidity changes, primary screen, E. coli filamentation inducer project, strain DRC41, OD650, 48 h (AID 1152).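 Also: E. coli MC1000 strain DRC41 lacking acrAB efflux pump and sulA.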 The note with it: E. coli DRC41 (acrAB sulA), higher = more signal, called active from +8 up or from −8 down.
Assay [2] in a line: small-molecule binders of probe aLefty1, primary screen, biochemical, small-molecule microarray, 635/667 nm fluorescence (AID 1153).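 Also: score merges spot fluorescence with signal-to-noise ratio from the scanned slide images.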 The note with it: higher = more signal.
The nature of assay [3]: PSAC antagonists in infected red cells, primary screen, cell-based, P. falciparum Indochina, OD700, 1 h (AID 1154). The note with it: P. falciparum Indochina infected RBC osmotic lysis, higher = more signal, called active from +8 up or from −8 down.
Assay [4] is described as follows: PSAC antagonists in infected red cells, primary screen, cell-based, P. falciparum Indochina, OD700, 2 h (AID 1155).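 Also: lysis reports solute entry through the parasite surface anion channel PSAC; channel blockers reduce lysis of infected cells.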 The note with it: P. falciparum Indochina infected erythrocytes, osmotic lysis OD700; higher = more signal, called active from +8 up or from −8 down.
A short description of assay [5]: osmotic lysis modulators in infected erythrocytes, primary screen, PSAC antagonist project, cell-based, P. falciparum Indochina, OD700, 3 h (AID 1156). The note with it: higher = more signal, called active from +8 up or from −8 down.
Assay [6] is described as follows: PSAC antagonists in infected red cells, primary screen, cell-based, P. falciparum Indochina, OD700, 18 h (AID 1157). The note with it: P. falciparum Indochina infected erythrocytes, osmotic lysis OD700, 18 h; higher = more signal, called active from +8 up or from −8 down.
The nature of assay [7]: modulators of S6 phosphorylation in cells, primary screen, cell-based, A549, cytoblot, luminescence, serum-stimulated (AID 1158).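 Also: serum-stimulated A549 lung adenocarcinoma cells; signal is phosphorylated S6 detected by cytoblot immunostaining with HRP secondary.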 The note with it: A549 phospho-S6 cytoblot, 5 h, higher = more signal.
The target of assay [8] is NADPH oxidase 2 (Homo sapiens) (UniProt P04839). The assay can be described thus: NOX2-dependent H2O2 signal modulators, primary screen, NOX inhibitor project, cell-based, HEK293-NOX2, PMA-stimulated, Amplex Red fluorescence (AID 1159). Also: test concentration not given here. The note with it: 45 min, higher = more signal, called active from +8 up or from −8 down.
For assay [9], the target named is NADPH oxidase 4 (Homo sapiens) (UniProt Q9NPH5). Description: NOX4-dependent H2O2 signal modulators, primary screen, NOX inhibitor project, cell-based, HEK293-NOX4, tetracycline-induced, Amplex Red fluorescence (AID 1160). The note with it: 45 min, higher = more signal, called active from +8 up or from −8 down.
In assay [10] the target is NADPH oxidase 5 (Homo sapiens) (UniProt Q96PH1). The assay can be described thus: NOX5-dependent H2O2 signal modulators, primary screen, NOX inhibitor project, cell-based, HEK293-NOX5, Amplex Red fluorescence (AID 1161). The note with it: HEK293-NOX5, ionomycin, 45 min, higher = more signal.
The nature of assay [11]: A549 cell viability effects, profiling panel, calcein-AM fluorescence, 48 h, basal (AID 1162). Also: test concentration not given here. The note with it: higher = more signal.
Assay [12] in a line: adipocyte viability effects, profiling panel, cell-based, 3T3-L1 adipocytes, calcein-AM fluorescence, 48 h, basal (AID 1163). Also: test concentration not given here. The note with it: 3T3-L1 adipocytes viability, higher = more signal.
Assay [13] is described as follows: HepG2 cell viability effects, profiling panel, calcein-AM fluorescence, 48 h, basal (AID 1164). Also: test concentration not given here. The note with it: higher = more signal.
Assay [14] is described as follows: MM1S cell viability effects, profiling panel, calcein-AM fluorescence, 48 h, basal (AID 1165).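 Also: viability of MM1S multiple myeloma cells under basal unstimulated conditions; test concentration not given here.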 The note with it: higher = more signal.
A short description of assay [15]: basal RPMI8226 viability, no added stimulus, profiling panel, cell-based, calcein-AM fluorescence, 48 h, PK04 Diversity Set (AID 1166).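 Also: cells grown under basal conditions without added stimulus; test concentration not given here.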 The note with it: RPMI8226 myeloma viability, higher = more signal.
The nature of assay [16]: basal HepG2 mitochondrial membrane potential changes, profiling panel, cell-based, JC-1 fluorescence, 24 h, 100 nL compound (AID 1167). Also: test concentration not given here. The note with it: higher = more signal.
Assay [17] can be described thus: basal 3T3-L1 adipocyte mitochondrial potential changes, profiling panel, cell-based, JC-1 fluorescence, 3T3-L1 adipocytes, 24 h, 100 nL compound (AID 1168). Also: test concentration not given here. The note with it: JC-1 mitochondrial fluorescence, higher = more signal, called active from +8 up or from −8 down.
Assay [18] can be described thus: basal RPMI8226 mitochondrial membrane potential changes, profiling panel, cell-based, JC-1 fluorescence, 24 h, 100 nL compound (AID 1169). Also: test concentration not given here. The note with it: RPMI8226 myeloma, JC-1 mitochondrial potential fluorescence, higher = more signal.
A short description of assay [19]: basal MM1S mitochondrial membrane potential changes, profiling panel, cell-based, JC-1 fluorescence, 24 h, 100 nL compound (AID 1170). Also: test concentration not given here. The note with it: higher = more signal.
Assay [20] in a line: A549 lung cancer cell viability effects, profiling panel, resazurin fluorescence, 24 h, PK04 Diversity Set (AID 1171). Also: test concentration not given here. The note with it: higher = more signal, called active from +8 up or from −8 down. A general note: The colour change of resazurin is a common sign of viable cells or microbes.

NADPH oxidase 4 (Homo sapiens), sequence (Q9NPH5 whole entry, looked up): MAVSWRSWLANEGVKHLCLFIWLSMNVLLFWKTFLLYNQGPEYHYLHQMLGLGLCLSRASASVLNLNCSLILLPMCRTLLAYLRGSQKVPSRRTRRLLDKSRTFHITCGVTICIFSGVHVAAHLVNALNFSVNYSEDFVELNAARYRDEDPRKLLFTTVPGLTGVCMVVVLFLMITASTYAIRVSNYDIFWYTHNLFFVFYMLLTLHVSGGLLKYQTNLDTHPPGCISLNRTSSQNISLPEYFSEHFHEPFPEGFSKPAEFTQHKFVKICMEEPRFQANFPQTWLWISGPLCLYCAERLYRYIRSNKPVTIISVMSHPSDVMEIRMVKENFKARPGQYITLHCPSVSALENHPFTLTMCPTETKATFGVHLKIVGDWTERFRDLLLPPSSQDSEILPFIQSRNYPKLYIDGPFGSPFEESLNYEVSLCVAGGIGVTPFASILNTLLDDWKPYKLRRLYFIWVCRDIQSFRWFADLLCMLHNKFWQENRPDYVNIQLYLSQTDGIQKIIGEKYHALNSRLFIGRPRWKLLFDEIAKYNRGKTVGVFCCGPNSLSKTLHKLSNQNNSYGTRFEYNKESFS
NADPH oxidase 5 (Homo sapiens), sequence (Q96PH1 whole entry, looked up): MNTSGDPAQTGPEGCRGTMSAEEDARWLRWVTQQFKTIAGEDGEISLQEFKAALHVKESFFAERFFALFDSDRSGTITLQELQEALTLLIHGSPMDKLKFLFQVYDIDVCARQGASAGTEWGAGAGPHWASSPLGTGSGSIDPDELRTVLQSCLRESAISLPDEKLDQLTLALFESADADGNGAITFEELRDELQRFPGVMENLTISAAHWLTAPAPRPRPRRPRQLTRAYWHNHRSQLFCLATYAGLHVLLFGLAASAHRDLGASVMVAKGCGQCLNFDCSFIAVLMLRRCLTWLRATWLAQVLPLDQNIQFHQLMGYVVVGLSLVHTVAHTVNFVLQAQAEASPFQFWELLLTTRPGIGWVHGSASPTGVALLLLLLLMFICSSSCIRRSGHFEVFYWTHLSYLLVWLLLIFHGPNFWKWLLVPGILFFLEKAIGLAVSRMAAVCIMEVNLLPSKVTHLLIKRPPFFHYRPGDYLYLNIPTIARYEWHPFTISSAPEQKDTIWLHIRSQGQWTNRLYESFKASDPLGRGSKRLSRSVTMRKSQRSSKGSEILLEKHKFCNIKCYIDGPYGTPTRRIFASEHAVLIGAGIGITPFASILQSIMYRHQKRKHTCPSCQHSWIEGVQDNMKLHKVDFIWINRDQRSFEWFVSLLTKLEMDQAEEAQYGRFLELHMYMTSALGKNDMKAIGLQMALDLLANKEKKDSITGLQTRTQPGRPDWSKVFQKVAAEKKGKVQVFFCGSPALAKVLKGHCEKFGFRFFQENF
NADPH oxidase 2 (Homo sapiens), sequence (P04839 whole entry, looked up): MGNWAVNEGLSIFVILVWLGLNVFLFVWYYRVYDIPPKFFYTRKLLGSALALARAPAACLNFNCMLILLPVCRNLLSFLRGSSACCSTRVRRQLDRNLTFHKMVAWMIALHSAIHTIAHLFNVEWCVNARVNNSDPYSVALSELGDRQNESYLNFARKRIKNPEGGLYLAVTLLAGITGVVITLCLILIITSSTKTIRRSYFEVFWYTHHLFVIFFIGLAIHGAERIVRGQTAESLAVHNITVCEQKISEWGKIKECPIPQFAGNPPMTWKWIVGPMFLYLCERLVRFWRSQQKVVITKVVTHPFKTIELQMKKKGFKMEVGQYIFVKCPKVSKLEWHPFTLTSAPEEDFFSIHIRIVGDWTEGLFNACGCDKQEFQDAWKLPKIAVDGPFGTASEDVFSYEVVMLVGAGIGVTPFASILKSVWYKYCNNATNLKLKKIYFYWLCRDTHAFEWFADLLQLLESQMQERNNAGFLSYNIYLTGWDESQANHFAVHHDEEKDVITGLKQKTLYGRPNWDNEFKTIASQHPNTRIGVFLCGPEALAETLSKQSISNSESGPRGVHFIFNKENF

Turning to `Cc1ccc(S[C@]2(C(=O)NC3CC3)CC(=O)N(Cc3cc(C(F)(F)F)cc(C(F)(F)F)c3)[C@@H]2c2ccc(CO)cc2I)cc1`, the z-score in assay [1] was 0.147 (inactive); in [3], 5.58 (inactive); in [4] it was 0.774 (inactive); in [5] it was 0.231 (inactive); in assay [6], 0.229 (inactive); in assay [7], -0.185. Besides, the z-score in assay [8] is 1.52 (inactive); in [9], -1.62 (inactive); in assay [10], 1.14; in assay [11] it was -0.155; in assay [12], -0.136; in assay [13] it was 0.311. Also, the z-score was -2.53 in assay [14]; -1.81 in assay [15]; -0.9 in assay [16]; -0.373 (inactive) in assay [17]; -0.921 in [18]; -2.03 in assay [19]. For the same molecule, the z-score in assay [20] is 0.851 (inactive). The composite z-score in [2] is -0.625.
In the case of `O=C1O[C@H](c2ccccc2)[C@H](c2ccccc2)N2[C@H]1[C@@H](C(=O)NC[C@H](O)c1ccccc1)[C@]1(C(=O)Nc3ccc(C#CCCO)cc31)[C@H]2c1ccccc1OCCO`, the z-score is 0.631 (inactive) in assay [1]; 2.45 (inactive) in assay [3]; 0.612 (inactive) in [4]; 0.478 (inactive) in [5]; 0.786 (inactive) in assay [6]; 0.288 in assay [7]. Besides, the z-score in [8] was 2.14 (inactive); in assay [9] it was 1.35 (inactive); in assay [10] it was 1.6; in assay [11], -0.661; in [12] it was 1.43; in assay [13], -1.12. For the same molecule, the z-score in assay [14] was -0.751; in assay [15] it was -1.41; in assay [16], -0.864; in [17], 2.89 (inactive); in assay [18], -0.72; in [19], -0.341. Also, the z-score in assay [20] is 1.86 (inactive). Moreover, in assay [2], the composite z-score was 0.0752.
As to `CC(C)CNC(=O)[C@@H]1c2ccccc2C(=O)N(C2Cc3ccccc3C2)[C@H]1c1ccc(CO)cc1`, the z-score in [1] is 1.93 (inactive); in assay [3], 3.11 (inactive); in assay [4], 0.693 (inactive); in [5] it was 1.18 (inactive); in assay [6] it was 0.232 (inactive); in assay [7] it was 0.0629. Moreover, the z-score in assay [8] is 0.182 (inactive); in assay [9], 1.12 (inactive); in assay [10] it was 0.105; in assay [11] it was 2.03; in assay [12], 0.319; in assay [13] it was 1.74. Also, the z-score was 0.0933 in assay [14]; 0.362 in assay [15]; 3.2 in assay [16]; 0.228 (inactive) in assay [17]; -0.836 in assay [18]; 0.00489 in assay [19]. In assay [20], the z-score was 0.797 (inactive). In addition, the composite z-score in assay [2] is 0.0861.
As for `COCCOC(=O)N1C(=O)[C@@]2(c3cc(C#CCNC(N)=O)ccc31)[C@H](C(=O)NC[C@H](O)c1ccccc1)[C@H]1C(=O)O[C@H](c3ccccc3)[C@H](c3ccccc3)N1[C@@H]2c1ccc(OCCO)cc1`, the z-score in assay [1] was -0.242 (inactive); in [3], 2.83 (inactive); in assay [4] it was 0.757 (inactive); in assay [5], 0.742 (inactive); in assay [6] it was 0.581 (inactive); in assay [7], 0.457. The z-score is 2.5 (inactive) in assay [8]; 1.01 (inactive) in [9]; -0.677 in assay [10]; -0.877 in [11]; -0.116 in assay [12]; -1.07 in [13]. The z-score in [14] was -0.286; in assay [15], 0.995; in [16] it was -1.61; in assay [17], 0.213 (inactive); in [18] it was 0.418; in assay [19], -0.193. Besides, the z-score in assay [20] is 0.637 (inactive). This molecule displayed a composite z-score in assay [2] of 0.278.
`COCC1=C([C@H](O)CCc2ccccc2)[C@H](CO)n2c(=O)n(-c3ccccc3)c(=O)n2C1`: the z-score is 3.47 (inactive) in assay [1]; 2.67 (inactive) in assay [3]; -0.913 (inactive) in assay [4]; -0.618 (inactive) in assay [5]; -1.61 (inactive) in [6]; 1.72 in assay [7]. The z-score in assay [8] is -0.638 (inactive); in assay [9], -2.05 (inactive); in assay [10] it was -0.659; in assay [11], 0.119; in [12], 0.102; in [13], 0.925. The z-score in assay [14] was 0.572; in assay [15], -0.221; in assay [16], -0.835; in assay [17], -0.596 (inactive); in assay [18], -0.309; in assay [19] it was -1.37. Further, in [20], the z-score was -0.619 (inactive). Moreover, the composite z-score in assay [2] was -0.409.
`CC(=O)c1ccc(C(O)C2C=CC3C(=O)NC(=O)C3N2Nc2ccc(Cl)cc2Cl)cc1` (stereo not given): the z-score in assay [1] was -2.32 (inactive); in assay [3], 2.38 (inactive); in assay [4], 0.738 (inactive); in [5] it was 1.15 (inactive); in assay [6], 1 (inactive); in assay [7], -0.497. Also, the z-score is -0.826 (inactive) in assay [8]; -5.81 (inactive) in assay [9]; -3.8 in assay [10]; -0.807 in assay [11]; -0.458 in assay [12]; -1.28 in [13]. Besides, the z-score in assay [14] is -0.124; in [15], -0.344; in assay [16], -0.976; in [17], -1.4 (inactive); in assay [18], 0.574; in [19], 0.863. The z-score in assay [20] was -0.743 (inactive). In assay [2], the composite z-score is 0.0267.
Consider `CC#CCO[Si](C#CCCCCCC)(C(C)C)C(C)C`, for which the z-score was 0.323 (inactive) in assay [1]; 0.0926 (inactive) in [3]; -0.607 (inactive) in assay [4]; -1.09 (inactive) in assay [5]; 0.283 (inactive) in assay [6]; 0.393 in [7]. Further, the z-score in assay [8] was -1.27 (inactive); in assay [9], -0.681 (inactive); in assay [10], -3.5; in [11], -0.5; in assay [12], -0.381; in assay [13], -0.23. Moreover, the z-score is -1.52 in [14]; -1.03 in assay [15]; -1.15 in assay [16]; -0.552 (inactive) in assay [17]; -0.69 in assay [18]; -1.3 in assay [19]. Also, the z-score in [20] was 0.518 (inactive). The composite z-score in assay [2] is -0.0501.
Take `CN1C(=O)C2C=CC(C(O)c3ccc(-c4ccccc4)s3)N(Nc3ccccc3)C2C1=O` (stereo not given): the z-score in assay [1] was -1.06 (inactive); in assay [3] it was 2.55 (inactive); in assay [4], 1.05 (inactive); in assay [5], 0.156 (inactive); in assay [6], 1.29 (inactive); in [7] it was -0.857. Further, the z-score in [8] was -1.21 (inactive); in [9] it was -4.15 (inactive); in assay [10], -1.81; in assay [11], -0.485; in assay [12], -1.2; in assay [13], -0.99. The z-score in assay [14] is -0.467; in [15], -1.64; in [16], -1.44; in assay [17], -0.896 (inactive); in [18], -0.364; in [19] it was -0.138. For the same molecule, in assay [20], the z-score is -0.086 (inactive). Also, the composite z-score in [2] was 0.612.
